Among the data in paper PMC11006913 are binding signal values, retold here.

Holding throughout (test): PBM; 200 nM protein, PBS
What all share (settings): dsDNA, one strand shown

In assay [1] the target is HOXC10 (Homo sapiens, UniProt Q9NYD6 254-340).
Assay [2] has as its target HOXC10 (Homo sapiens, UniProt Q9NYD6 254-340, K271E).
Assay [3] has as its target ALX4 (Homo sapiens, UniProt Q9H161 200-286).
In assay [4] the target is T1, PAX4 (Homo sapiens, UniProt O43316 9-242, R200K).
T1 sequence: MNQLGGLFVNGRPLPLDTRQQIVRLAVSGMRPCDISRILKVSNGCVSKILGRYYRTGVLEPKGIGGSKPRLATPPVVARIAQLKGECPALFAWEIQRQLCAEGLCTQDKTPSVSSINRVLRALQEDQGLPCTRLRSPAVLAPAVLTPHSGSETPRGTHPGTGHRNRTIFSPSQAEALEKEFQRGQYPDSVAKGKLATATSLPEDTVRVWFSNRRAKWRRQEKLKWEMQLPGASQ

Assay [5] has as its target T2, PAX4 (Homo sapiens, UniProt O43316 9-242).
T2 sequence: T1 sequence with K192R

Assay [6] concerns the target ALX4 (Homo sapiens, UniProt Q9H161 200-286, Q225E).
In assay [7] the target is ALX1 (Homo sapiens, UniProt Q15699 118-204, L144V).
ALX1 (Homo sapiens, UniProt Q15699 118-204, L144V), sequence (Q15699 118-204 L144V): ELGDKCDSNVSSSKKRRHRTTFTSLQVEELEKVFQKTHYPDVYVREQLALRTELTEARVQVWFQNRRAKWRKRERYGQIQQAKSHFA
Assay [8] deals with ALX3 (Homo sapiens, UniProt O95076 139-225, N203Q).
ALX3 (Homo sapiens, UniProt O95076 139-225, N203Q), sequence (O95076 139-225 N203Q): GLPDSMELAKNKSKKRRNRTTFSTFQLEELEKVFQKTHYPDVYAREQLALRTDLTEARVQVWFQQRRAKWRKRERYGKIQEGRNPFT
Assay [9] addresses T3, PAX4 (Homo sapiens, UniProt O43316 9-242, R200Q).
T3 sequence: T1 sequence with K192Q

In assay [10] the target is ALX1 (Homo sapiens, UniProt Q15699 118-204, L144R).
ALX1 (Homo sapiens, UniProt Q15699 118-204, L144R), sequence (Q15699 118-204 L144R): as the sequence (Q15699 118-204 L144V) above, with V27R counted along it
The target of assay [11] is T4, PAX4 (Homo sapiens, UniProt O43316 9-242, F177V).
T4 sequence: T1 sequence with F169V, K192R

Assay [12] concerns the target ALX3 (Homo sapiens, UniProt O95076 139-225).
For assay [13], the target named is T5, PAX4 (Homo sapiens, UniProt O43316 9-242, F177Y).
T5 sequence: T1 sequence with F169Y, K192R

The target in assay [14] is ALX3 (Homo sapiens, UniProt O95076 139-225, L168Q).
ALX3 (Homo sapiens, UniProt O95076 139-225, L168Q), sequence (O95076 139-225 L168Q): as the sequence (O95076 139-225 N203Q) above, with L30Q, Q65N counted along it
Assay [15] has as its target ALX3 (Homo sapiens, UniProt O95076 139-225, L168V).
Assay [16] has as its target T6, PAX4 (Homo sapiens, UniProt O43316 9-242, R227W).
T6 sequence: T1 sequence with K192R, R219W

The target in assay [17] is ALX3 (Homo sapiens, UniProt O95076 139-225, N203S).
ALX3 (Homo sapiens, UniProt O95076 139-225, N203S), sequence (O95076 139-225 N203S): as the sequence (O95076 139-225 N203Q) above, with Q65S counted along it
Assay [18] has as its target PRRX1 (Homo sapiens, UniProt P54821 80-166, F113S).
Assay [19] has as its target PRRX1 (Homo sapiens, UniProt P54821 80-166).
The target in assay [20] is MSX2 (Homo sapiens, UniProt P35548 130-214).
MSX2 (Homo sapiens, UniProt P35548 130-214), sequence (P35548 130-214): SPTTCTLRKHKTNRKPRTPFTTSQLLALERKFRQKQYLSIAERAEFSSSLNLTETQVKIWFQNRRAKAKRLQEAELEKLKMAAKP
Assay [21] addresses MSX2 (Homo sapiens, UniProt P35548 130-214, F161Y).

Positions count from the first letter of the chain named.

HOXC10 (Homo sapiens, UniProt Q9NYD6 254-340, K271E), sequence (Q9NYD6 254-340 K271E): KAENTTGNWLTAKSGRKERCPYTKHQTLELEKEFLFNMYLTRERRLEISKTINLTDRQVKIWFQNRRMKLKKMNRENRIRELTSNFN
ALX4 (Homo sapiens, UniProt Q9H161 200-286), sequence (Q9H161 200-286): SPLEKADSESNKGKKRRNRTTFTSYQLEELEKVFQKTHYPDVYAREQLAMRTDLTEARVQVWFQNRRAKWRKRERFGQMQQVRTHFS
HOXC10 (Homo sapiens, UniProt Q9NYD6 254-340), sequence (Q9NYD6 254-340): as the sequence (Q9NYD6 254-340 K271E) above, with E18K counted along it
ALX4 (Homo sapiens, UniProt Q9H161 200-286, Q225E), sequence (Q9H161 200-286 Q225E): as the sequence (Q9H161 200-286) above, with Q26E counted along it
PRRX1 (Homo sapiens, UniProt P54821 80-166, F113S), sequence (P54821 80-166 F113S): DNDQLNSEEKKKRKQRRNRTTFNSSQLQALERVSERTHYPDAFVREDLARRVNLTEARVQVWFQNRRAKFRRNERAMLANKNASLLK
MSX2 (Homo sapiens, UniProt P35548 130-214, F161Y), sequence (P35548 130-214 F161Y): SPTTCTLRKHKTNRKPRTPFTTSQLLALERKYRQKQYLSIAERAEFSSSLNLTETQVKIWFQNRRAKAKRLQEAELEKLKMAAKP
PRRX1 (Homo sapiens, UniProt P54821 80-166), sequence (P54821 80-166): as the sequence (P54821 80-166 F113S) above, with S34F counted along it
ALX3 (Homo sapiens, UniProt O95076 139-225, L168V), sequence (O95076 139-225 L168V): as the sequence (O95076 139-225 N203Q) above, with L30V, Q65N counted along it
ALX3 (Homo sapiens, UniProt O95076 139-225), sequence (O95076 139-225): as the sequence (O95076 139-225 N203Q) above, with Q65N counted along it

For CGTGAATA, the binding signal with HOXC10 [1] was 10.7 upbm affinity estimate (log intensity, higher = more binding, comparable within an allelic series); with HOXC10 [2], 10.7 upbm affinity estimate (log intensity, higher = more binding, comparable within an allelic series).
Take CCGACTCG: the binding signal with HOXC10 [1] was 10.1 upbm affinity estimate (log intensity, higher = more binding, comparable within an allelic series); with HOXC10 [2], 10.1 upbm affinity estimate (log intensity, higher = more binding, comparable within an allelic series).
ATAGATGA: the binding signal with HOXC10 [1] was 10.8 upbm affinity estimate (log intensity, higher = more binding, comparable within an allelic series); in the assay with HOXC10 [2], 10.8 upbm affinity estimate (log intensity, higher = more binding, comparable within an allelic series).
For AGCAGGGC, the binding signal with HOXC10 [1] was 10.1 upbm affinity estimate (log intensity, higher = more binding, comparable within an allelic series); with HOXC10 [2] it was 10.1 upbm affinity estimate (log intensity, higher = more binding, comparable within an allelic series).
As to CGGCCCCG, the binding signal with HOXC10 [1] was 10.2 upbm affinity estimate (log intensity, higher = more binding, comparable within an allelic series); with HOXC10 [2] it was 10.1 upbm affinity estimate (log intensity, higher = more binding, comparable within an allelic series).
As for GCTCCCGA, the binding signal was 9.93 upbm affinity estimate (log intensity, higher = more binding, comparable within an allelic series) with HOXC10 [1] and 10.1 upbm affinity estimate (log intensity, higher = more binding, comparable within an allelic series) with HOXC10 [2].
Turning to GGGGCTAC, the binding signal was 10.1 upbm affinity estimate (log intensity, higher = more binding, comparable within an allelic series) with HOXC10 [1] and 10.1 upbm affinity estimate (log intensity, higher = more binding, comparable within an allelic series) in the assay with HOXC10 [2].
On to AAGCCTGG, for which the binding signal in the assay with HOXC10 [1] was 10.1 upbm affinity estimate (log intensity, higher = more binding, comparable within an allelic series); with HOXC10 [2] it was 10 upbm affinity estimate (log intensity, higher = more binding, comparable within an allelic series).
Turning to CAGCGCGG, the binding signal is 10 upbm affinity estimate (log intensity, higher = more binding, comparable within an allelic series) with HOXC10 [1] and 9.95 upbm affinity estimate (log intensity, higher = more binding, comparable within an allelic series) in the assay with HOXC10 [2].
As to AGCTCTGC, the binding signal in the assay with HOXC10 [1] is 9.99 upbm affinity estimate (log intensity, higher = more binding, comparable within an allelic series); with HOXC10 [2] it was 9.97 upbm affinity estimate (log intensity, higher = more binding, comparable within an allelic series).
As to GCCTAATA, the binding signal with HOXC10 [1] is 11 upbm affinity estimate (log intensity, higher = more binding, comparable within an allelic series); in the assay with HOXC10 [2] it was 10.9 upbm affinity estimate (log intensity, higher = more binding, comparable within an allelic series).
As to AGCTTCTG, the binding signal with HOXC10 [1] was 10.1 upbm affinity estimate (log intensity, higher = more binding, comparable within an allelic series); with HOXC10 [2], 10 upbm affinity estimate (log intensity, higher = more binding, comparable within an allelic series).
On to CATTCTAA, for which the binding signal in the assay with ALX4 [3] was 9.79 upbm affinity estimate (log intensity, higher = more binding, comparable within an allelic series).
Still for that read-out and setting: next, CCACTAAC: 10 upbm affinity estimate (log intensity, higher = more binding, comparable within an allelic series).
Consider AAATTAAC, for which the binding signal with ALX4 [3] is 13.5 upbm affinity estimate (log intensity, higher = more binding, comparable within an allelic series); in the assay with PAX4 [4], 11.6 upbm affinity estimate (log intensity, higher = more binding, comparable within an allelic series); with PAX4 [5], 12.2 upbm affinity estimate (log intensity, higher = more binding, comparable within an allelic series); with ALX4 [6], 12.7 upbm affinity estimate (log intensity, higher = more binding, comparable within an allelic series); with ALX1 [7] it was 11.4 upbm affinity estimate (log intensity, higher = more binding, comparable within an allelic series); with ALX3 [8], 8.36 upbm affinity estimate (log intensity, higher = more binding, comparable within an allelic series). The binding signal with PAX4 [9] is 11.9 upbm affinity estimate (log intensity, higher = more binding, comparable within an allelic series); with ALX1 [10], 11.1 upbm affinity estimate (log intensity, higher = more binding, comparable within an allelic series); with PAX4 [11] it was 10.5 upbm affinity estimate (log intensity, higher = more binding, comparable within an allelic series); with ALX3 [12], 12.2 upbm affinity estimate (log intensity, higher = more binding, comparable within an allelic series); with PAX4 [13] it was 10.9 upbm affinity estimate (log intensity, higher = more binding, comparable within an allelic series); in the assay with ALX3 [14] it was 10.3 upbm affinity estimate (log intensity, higher = more binding, comparable within an allelic series). Further, the binding signal with ALX3 [15] is 9.64 upbm affinity estimate (log intensity, higher = more binding, comparable within an allelic series); with PAX4 [16], 10.9 upbm affinity estimate (log intensity, higher = more binding, comparable within an allelic series); with ALX3 [17], 8.57 upbm affinity estimate (log intensity, higher = more binding, comparable within an allelic series).
On to CATTACCG, for which the binding signal in the assay with ALX4 [3] is 11.2 upbm affinity estimate (log intensity, higher = more binding, comparable within an allelic series).
Take GAGCACCC: the binding signal in the assay with ALX4 [3] was 7.99 upbm affinity estimate (log intensity, higher = more binding, comparable within an allelic series); in the assay with PRRX1 [18], 9.2 upbm affinity estimate (log intensity, higher = more binding, comparable within an allelic series); in the assay with ALX4 [6], 8.37 upbm affinity estimate (log intensity, higher = more binding, comparable within an allelic series); with PRRX1 [19], 9.01 upbm affinity estimate (log intensity, higher = more binding, comparable within an allelic series).
As for TACTTAGA, the binding signal with HOXC10 [1] was 10.8 upbm affinity estimate (log intensity, higher = more binding, comparable within an allelic series); with MSX2 [20], 11.1 upbm affinity estimate (log intensity, higher = more binding, comparable within an allelic series); with MSX2 [21], 10.9 upbm affinity estimate (log intensity, higher = more binding, comparable within an allelic series).
As to AATGGCCT, the binding signal with ALX4 [3] is 10.3 upbm affinity estimate (log intensity, higher = more binding, comparable within an allelic series).
Still for that read-out and setting: next, ACATTACC: 10.7 upbm affinity estimate (log intensity, higher = more binding, comparable within an allelic series).
